CRFBP-R2 block: antagonists of CRF-BP/CRF-R2 complex, primary screen, cell-based, HEK293, calcium dye fluorescence, uHTS; CRF-induced calcium fluorescence; inhibition, % at 11.8 µM; 350,000 compounds, 0.59% hits;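 active = inhibition of the ligand-induced calcium signal above about 50% at the single tested concentration, limit read from the data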
TMEM16A inh: TMEM16A chloride channel inhibitors, primary screen, cell-based, HTS; Anoctamin-1 (Mus musculus), Q8BHY3; HEK293 TMEM16A/YFP iodide influx fluorescence, ionomycin; normalized B-score (activity score, 25-100; higher = stronger inhibition) at 10 µM; 310,000 compounds, 1.2% hits; AID 588511, 2011;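 active = ratio plate-corrected score three or more library SD toward inhibition, starting fluorescence score within five deviations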;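 also: score derived from kinetic fluorescence span divided by baseline fluorescence per well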
Target sequence (Q8BHY3 whole entry, looked up): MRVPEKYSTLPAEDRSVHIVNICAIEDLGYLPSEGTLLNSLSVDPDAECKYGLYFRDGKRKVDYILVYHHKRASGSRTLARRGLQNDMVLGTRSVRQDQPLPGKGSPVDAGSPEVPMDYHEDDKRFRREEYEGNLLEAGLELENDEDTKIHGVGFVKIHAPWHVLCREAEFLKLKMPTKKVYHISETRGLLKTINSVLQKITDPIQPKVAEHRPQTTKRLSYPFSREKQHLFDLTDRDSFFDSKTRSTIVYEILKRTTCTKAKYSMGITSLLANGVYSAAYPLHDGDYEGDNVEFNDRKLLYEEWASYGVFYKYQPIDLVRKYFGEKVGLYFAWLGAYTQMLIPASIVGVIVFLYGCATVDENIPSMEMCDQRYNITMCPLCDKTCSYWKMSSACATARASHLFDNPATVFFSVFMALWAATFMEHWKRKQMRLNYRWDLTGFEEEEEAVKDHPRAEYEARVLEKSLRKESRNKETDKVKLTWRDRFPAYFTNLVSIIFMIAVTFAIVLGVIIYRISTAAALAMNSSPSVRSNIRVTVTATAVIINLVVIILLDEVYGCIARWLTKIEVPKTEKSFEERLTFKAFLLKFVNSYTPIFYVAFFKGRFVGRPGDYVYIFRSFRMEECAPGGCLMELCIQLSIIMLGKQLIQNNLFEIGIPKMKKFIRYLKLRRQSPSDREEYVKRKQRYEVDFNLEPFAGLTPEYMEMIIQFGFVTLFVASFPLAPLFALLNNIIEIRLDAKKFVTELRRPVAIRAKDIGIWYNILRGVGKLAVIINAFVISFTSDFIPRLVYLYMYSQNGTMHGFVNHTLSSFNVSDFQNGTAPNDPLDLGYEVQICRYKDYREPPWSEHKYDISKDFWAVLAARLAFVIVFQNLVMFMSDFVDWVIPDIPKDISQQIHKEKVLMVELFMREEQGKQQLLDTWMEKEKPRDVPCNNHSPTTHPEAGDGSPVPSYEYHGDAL
NR3A LBD binder: binders of NR3A ligand-binding domain, primary screen, biophysical, differential scanning fluorimetry, uHTS. Glutamate receptor ionotropic, NMDA 3A (GRIN3A) ligand-binding domain. NR3A LBD differential scanning fluorimetry, Tm shift; 0% = protein alone, 100% = glycine-bound protein. Tm shift relative to glycine control, % at 25 µM. 340,000 compounds, 2.5% hits;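 active = melting temperature shift of at least 10% of the positive control shift, at one fixed dose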
CRFBP-R2 agonist: agonists of CRF-BP/CRF-R2 complex, primary screen, cell-based, HEK293, calcium dye fluorescence, uHTS; calcium dye fluorescence (FLIPR); percent of saturating CRF peptide response; activation, % at 13.2 µM; 350,000 compounds, 0.46% hits; AID 588473, 2011;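 active = activation of at least 50%, plus an integration ratio under a set limit after plate pattern correction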;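 also: plate controls were neutral control wells without compound for no effect and CRF at EC100 for full effect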
TMEM16A act: TMEM16A chloride channel activators or potentiators, primary screen, cell-based, HTS; Anoctamin-1 (Mus musculus), Q8BHY3; HEK293 TMEM16A/YFP-H148Q/I152L, iodide quench fluorescence; hits give low values; B-score at 10 µM; 340,000 compounds, 0.3% hits; AID 623877, 2012;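 active = fluorescence-ratio B-score plate-corrected deviation score at least 3 library SD below zero, with starting fluorescence score within 5 deviations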;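 also: channel opened by trigger with iodide after compound preincubation; score built on the fluorescence ratio of max minus min over baseline; more negative score means more quench and so TMEM16A activation or potentiation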
MPTP block: mitochondrial permeability transition pore inhibitors, primary screen, biochemical, isolated mouse mitochondria, absorbance. 360,000 compounds, 1.4% hits. AID 602449, 2012. Ca2+ swelling absorbance, 30 min. inhibition, % at 10 µM;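 active = inhibition of 50% or more, scaled per plate between neutral and stimulator controls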;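 also: 0% = DMSO wells given calcium and 100% = 1 mM EGTA wells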
Rh123 counter: fluorescence retest of MPTP screen hits in isolated mitochondria, single concentration; shares compounds with MPTP block; membrane potential, Rhodamine 123 fluorescence; inhibition, % at 10 µM; 5,000 compounds, 78% hits; AID 624504, 2012; in the data active = inhibition above about 22%;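 also: 0% = DMSO vehicle and 100% = positive control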
MPTP swell DR: mitochondrial permeability transition pore inhibitors, dose response, biochemical, absorbance, uHTS hits | 780 compounds, 58% hits | IC50, µM | shares compounds with MPTP block | isolated mitochondria swelling; in the data active = IC50 below about 20 µM
MPTP cs DR: fluorescent counter-screen in isolated mitochondria, dose response, counter-screen for MPTP inhibitor project, biochemical, fluorescence, uHTS hits; shares compounds with MPTP block; isolated mitochondria counterscreen, fluorescence read-out; IC50, µM; 780 compounds, 49% hits; AID 651564, 2012; in the data active = IC50 below about 80 µM
Active calls of the source: *; i = inactive; nt = no result shown. Only some compounds are listed: those with a hit (about 5.1% of all), similar ones and a draw of the others.

SMILES | CRFBP-R2 block | TMEM16A inh | NR3A LBD binder | CRFBP-R2 agonist | TMEM16A act | MPTP block | Rh123 counter | others
COc1cc(/C=C2/S/C(=N/S(=O)(=O)c3ccccc3)NC2=O)c([N+](=O)[O-])cc1OC | 29 | i | -3 | 2 | i | 0 | nt
CC(=O)c1ccc(N2CCC(c3cc(-c4ccc(Cl)cc4Cl)n[nH]3)CC2)c([N+](=O)[O-])c1 | -5 | i | 9 | 1 | i | 74* | 68*
COc1ccc(C2C(C#N)=C(N)Oc3cc(O)ccc32)cc1Cl (stereo unspecified) | -17 | i | -6 | 3 | i | 1 | nt
Cc1oc(-c2ccccc2)cc1C(=O)Nc1ccccc1 | -13 | i | 4 | 4 | i | -3 | nt
Cc1csc2c(N3CCN(C(=O)Nc4ccccc4)CC3)ncnc12 | 2 | 25* | 2 | 0 | i | 54* | 24*
O=C1Cc2ccccc2Sc2cc(OCCCN3CCCCC3)ccc21 | -25 | i | 1 | 0 | i | 71* | -13 | MPTP swell DR=9.9*;MPTP cs DR=>80
COc1ccc(C(=O)/C(C#N)=N/Nc2ccc([N+](=O)[O-])cc2)cc1 | 71* | 25* | 17* | 23 | i | 100* | 86*
S=C(NCc1cccnc1)Nc1ccc(Cl)c(Cl)c1 | 13 | i | -5 | -2 | i | 71* | 93*
Cc1ccc(NC(=O)CC(=O)c2ccc([N+](=O)[O-])cc2)cc1S(=O)(=O)Nc1cccc(Cl)c1 | 3 | i | 25* | -4 | i | 80* | 55*
Cc1[nH]n(-c2ccccc2)c(=O)c1C(c1cccc([N+](=O)[O-])c1O)c1c(C)[nH]n(-c2ccccc2)c1=O | 40 | i | 19* | 32 | i | 103* | 65*
COc1ccc(NC(=O)Nc2nc(C(N)CC(C)C)cs2)cc1 (stereo unspecified) | nt | nt | nt | nt | nt | 2 | nt
CCN(CC)CCOc1ccc(/C(=C(/Cl)c2ccccc2)c2ccccc2)cc1 | -22 | i | 4 | -3 | i | 98* | -2 | MPTP swell DR=19*;MPTP cs DR=43*
CCCc1cc(=O)oc2cc(C)cc(OC(=O)c3ccco3)c12 | 11 | i | 0 | -2 | i | 84* | 88*
Cc1ccc(OCC(=O)N2CCN(c3nnc(-c4ccc(C)cc4)c4ccccc34)CC2)cc1 | 68* | i | -12 | -1 | i | 84* | 22*
Cc1cc(-n2c(SCC(=O)NCc3cccs3)nc3n[nH]c(C)c3c2=N)ccc1Cl | -9 | i | 4 | 0 | i | 3 | nt
Cc1cccc(C(=O)NC(=S)NNC(=O)c2ccc(Cl)cc2)c1 | -148 | 25* | -9 | 213* | i | 95* | 19
CC(OCCN1CCCC1)(c1ccc(F)cc1)c1ccc(F)cc1 | -23 | i | -4 | -1 | i | 76* | -2 | MPTP swell DR=i;MPTP cs DR=>80
CCOC(=O)c1c(NC(=O)CSc2nnc(-c3ccco3)o2)sc(C(C)=O)c1C | 1 | i | 1 | 6 | i | 10 | nt
Cc1nc2ccccn2c1C(=O)NNS(=O)(=O)c1ccc(C(C)(C)C)cc1 | -23 | i | -4 | 5 | i | 76* | 72*
O=C(NC(=S)NN1CCCCC1c1cccnc1)c1ccc(Cl)cc1Cl (stereo unspecified) | 6 | i | -2 | -4 | i | 52* | 65*
c1ccc(C2Nc3cccc4cccc(c34)N2)cc1 | 4 | i | 0 | 2 | i | 1 | nt
O=C(O)CSc1c(Cl)c(=O)oc2ccc(Cl)cc12 | -5 | nt | nt | -2 | nt | 0 | nt
O=C(NNC(=O)c1cccs1)Nc1cccc(Cl)c1 | 30 | i | 1 | -6 | i | 1 | nt
Cc1cccc(C)c1NC(=O)C1(C)CSCC(=O)N1CCc1ccc(O)cc1 (stereo unspecified) | nt | nt | nt | nt | nt | -1 | nt
COc1ccc(CCNC(=O)c2ccc(NC(=O)CC3SC(N4CCCC4)=NC3=O)cc2)cc1 (stereo unspecified) | 0 | i | 3 | 1 | i | -1 | nt
SMILES | CRFBP-R2 block | TMEM16A inh | NR3A LBD binder | CRFBP-R2 agonist | TMEM16A act | MPTP block | Rh123 counter | others
CCOC(=O)c1ccc(NC(=S)NCCC2=CCCCC2)cc1 | -32 | i | 13* | 6 | i | 77* | 86*
C=Cc1ccc(Cn2nc(-c3ccc(C)cc3)ccc2=O)cc1 | -18 | i | -2 | 3 | i | 69* | 79*
Cc1ccc(NC(=O)c2cc3cccc([N+](=O)[O-])c3[nH]2)cc1 | -2 | i | 33* | -2 | i | 64* | 61*
Cc1cc(/C(N)=N/OC(=O)Nc2cccc(C(F)(F)F)c2)no1 | -5 | i | 0 | -2 | i | 72* | 88*
COc1ccc(OCCCCc2c(C)n[nH]c2C)cc1 | -4 | 25* | -2 | 1 | i | 51* | 36*
N#CC(C#N)=C(Nc1ccc(F)cc1)SCc1cccc(F)c1 | 94* | 25* | 4 | 105* | i | 95* | 85*
O=C(Nc1ccc(Br)cc1)c1ccc(N2C(=O)C3CC=CCC3C2=O)cc1 (stereo unspecified) | -3 | i | -3 | 2 | i | 0 | nt
O=C(NCC1CC1(Cl)Cl)Nc1ccc(Cl)c(Cl)c1 (stereo unspecified) | 3 | i | 4 | 7 | i | 62* | 95*
O=C(COc1ccccc1)Nc1cccc(-c2ccc(N3CCOCC3)nn2)c1 | 4 | i | 1 | 1 | i | 0 | nt
COC(=O)c1ccc(NC(=S)NC2CCCCC2C)cc1 (stereo unspecified) | 25 | i | -5 | 6 | i | 98* | 94*
CC(C)[C@H](NC(=O)[C@@H]1Cc2ccccc2CN1)C(=O)NC1CCCCC1 | -1 | i | -1 | -2 | i | -2 | nt
COCCn1c(=NC(=O)c2ccc(S(=O)(=O)N3CCOCC3)cc2)sc2cc(S(N)(=O)=O)ccc21 | 8 | i | -8 | -1 | i | 0 | nt
CCOC(=O)c1ccc(-c2c(C(=O)OCC)oc3cc(O)c(CC)cc3c2=O)o1 | 32 | i | -2 | 0 | i | 82* | 86*
